This is an account of results in ChEMBL document CHEMBL2218924, “A broad activity screen in support of a chemogenomic map for kinase signalling research and drug discovery” (Biochem J, 2013).

For assay [1], the target named is Tyrosine-protein kinase Fer (Homo sapiens) (UniProt P16591). The note with it: at 10 µM.
Assay [2] concerns the target Tyrosine-protein kinase Fes/Fps (Homo sapiens) (UniProt P07332). The following applies: at 1 µM.
The target is the same in assay [3]. The note with it: at 10 µM.
Assay [4] has as its target Tyrosine-protein kinase Fgr (Homo sapiens) (UniProt P09769). The note with it: at 1 µM.
Assay [5] has the same target. The following applies: at 10 µM.
Assay [6] has as its target Vascular endothelial growth factor receptor 1 (Homo sapiens) (UniProt P17948). The following applies: at 1 µM.
Assay [7] has the same target. The note with it: at 10 µM.
The target of assay [8] is Receptor-type tyrosine-protein kinase FLT3 (Homo sapiens) (UniProt P36888). The following applies: at 1 µM.
Assay [9] has the same target. The note with it: at 10 µM.
Assay [10] addresses Vascular endothelial growth factor receptor 3 (Homo sapiens) (UniProt P35916). The following applies: at 1 µM.

Sequence of Vascular endothelial growth factor receptor 3 (Homo sapiens) (P35916 whole entry): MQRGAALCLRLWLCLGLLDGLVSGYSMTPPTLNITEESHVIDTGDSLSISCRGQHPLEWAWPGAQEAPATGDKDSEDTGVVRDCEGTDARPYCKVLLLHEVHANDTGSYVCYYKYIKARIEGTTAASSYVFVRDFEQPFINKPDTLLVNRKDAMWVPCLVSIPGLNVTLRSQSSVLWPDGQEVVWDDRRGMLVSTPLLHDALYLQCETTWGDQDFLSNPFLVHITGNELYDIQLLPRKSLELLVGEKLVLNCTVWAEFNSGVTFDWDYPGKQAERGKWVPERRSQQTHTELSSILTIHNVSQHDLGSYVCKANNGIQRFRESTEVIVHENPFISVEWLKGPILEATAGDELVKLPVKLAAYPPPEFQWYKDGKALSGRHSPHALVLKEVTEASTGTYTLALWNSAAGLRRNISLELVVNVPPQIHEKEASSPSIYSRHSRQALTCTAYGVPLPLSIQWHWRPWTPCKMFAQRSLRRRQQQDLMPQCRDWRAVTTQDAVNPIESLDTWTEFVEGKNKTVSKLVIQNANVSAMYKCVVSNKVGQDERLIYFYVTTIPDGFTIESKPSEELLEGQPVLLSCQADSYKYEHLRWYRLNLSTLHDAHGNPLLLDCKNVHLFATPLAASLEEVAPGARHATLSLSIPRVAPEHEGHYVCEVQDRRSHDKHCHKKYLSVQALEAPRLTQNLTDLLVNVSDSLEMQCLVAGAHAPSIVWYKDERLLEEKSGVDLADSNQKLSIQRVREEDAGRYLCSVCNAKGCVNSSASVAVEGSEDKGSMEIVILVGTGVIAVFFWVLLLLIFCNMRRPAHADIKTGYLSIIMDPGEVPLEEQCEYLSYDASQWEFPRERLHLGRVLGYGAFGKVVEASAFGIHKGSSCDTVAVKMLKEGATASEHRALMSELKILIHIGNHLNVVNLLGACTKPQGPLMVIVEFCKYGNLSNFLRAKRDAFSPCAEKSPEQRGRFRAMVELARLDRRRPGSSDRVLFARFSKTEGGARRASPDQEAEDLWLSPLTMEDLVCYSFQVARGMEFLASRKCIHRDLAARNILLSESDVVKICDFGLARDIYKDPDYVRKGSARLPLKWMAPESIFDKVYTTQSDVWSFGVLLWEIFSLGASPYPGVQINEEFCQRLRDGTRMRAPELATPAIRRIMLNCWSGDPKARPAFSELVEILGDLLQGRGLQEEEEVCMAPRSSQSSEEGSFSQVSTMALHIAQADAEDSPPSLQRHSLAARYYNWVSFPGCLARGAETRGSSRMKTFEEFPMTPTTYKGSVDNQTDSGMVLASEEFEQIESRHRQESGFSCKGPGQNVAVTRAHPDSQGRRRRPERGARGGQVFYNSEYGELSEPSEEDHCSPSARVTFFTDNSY
Sequence of Vascular endothelial growth factor receptor 1 (Homo sapiens) (P17948 whole entry): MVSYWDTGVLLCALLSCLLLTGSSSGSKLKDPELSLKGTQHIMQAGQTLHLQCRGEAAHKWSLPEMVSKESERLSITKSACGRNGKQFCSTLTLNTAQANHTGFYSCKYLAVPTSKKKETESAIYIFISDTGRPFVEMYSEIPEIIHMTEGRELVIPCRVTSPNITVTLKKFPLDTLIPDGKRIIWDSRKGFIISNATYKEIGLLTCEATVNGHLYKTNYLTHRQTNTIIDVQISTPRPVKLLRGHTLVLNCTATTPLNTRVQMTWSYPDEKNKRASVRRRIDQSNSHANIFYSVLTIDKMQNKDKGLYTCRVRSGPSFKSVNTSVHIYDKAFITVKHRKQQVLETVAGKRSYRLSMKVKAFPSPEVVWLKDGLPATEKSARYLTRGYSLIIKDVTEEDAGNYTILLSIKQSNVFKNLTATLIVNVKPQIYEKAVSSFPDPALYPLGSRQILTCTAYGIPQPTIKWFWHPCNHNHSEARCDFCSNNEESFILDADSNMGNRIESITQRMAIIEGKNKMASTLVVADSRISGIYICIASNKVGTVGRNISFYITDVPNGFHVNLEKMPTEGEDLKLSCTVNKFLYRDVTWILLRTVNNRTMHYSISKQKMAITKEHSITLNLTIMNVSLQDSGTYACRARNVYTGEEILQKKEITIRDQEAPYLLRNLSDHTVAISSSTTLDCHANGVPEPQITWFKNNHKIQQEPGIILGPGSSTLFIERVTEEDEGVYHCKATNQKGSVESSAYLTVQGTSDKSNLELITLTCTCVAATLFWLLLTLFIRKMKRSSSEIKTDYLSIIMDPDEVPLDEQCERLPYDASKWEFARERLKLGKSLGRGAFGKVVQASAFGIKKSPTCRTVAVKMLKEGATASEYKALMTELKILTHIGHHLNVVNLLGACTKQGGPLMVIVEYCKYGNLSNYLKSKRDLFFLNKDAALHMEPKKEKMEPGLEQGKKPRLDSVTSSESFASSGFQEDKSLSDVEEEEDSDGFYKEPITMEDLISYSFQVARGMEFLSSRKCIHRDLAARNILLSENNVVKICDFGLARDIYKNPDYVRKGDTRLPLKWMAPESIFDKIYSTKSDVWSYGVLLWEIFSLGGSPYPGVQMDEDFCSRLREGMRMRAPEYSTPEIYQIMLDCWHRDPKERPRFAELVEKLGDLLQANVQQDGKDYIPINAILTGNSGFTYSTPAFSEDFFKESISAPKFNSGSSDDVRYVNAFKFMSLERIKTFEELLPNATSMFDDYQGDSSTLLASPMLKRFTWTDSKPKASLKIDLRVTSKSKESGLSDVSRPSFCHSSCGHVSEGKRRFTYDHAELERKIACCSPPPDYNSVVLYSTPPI
Sequence of Receptor-type tyrosine-protein kinase FLT3 (Homo sapiens) (P36888 whole entry): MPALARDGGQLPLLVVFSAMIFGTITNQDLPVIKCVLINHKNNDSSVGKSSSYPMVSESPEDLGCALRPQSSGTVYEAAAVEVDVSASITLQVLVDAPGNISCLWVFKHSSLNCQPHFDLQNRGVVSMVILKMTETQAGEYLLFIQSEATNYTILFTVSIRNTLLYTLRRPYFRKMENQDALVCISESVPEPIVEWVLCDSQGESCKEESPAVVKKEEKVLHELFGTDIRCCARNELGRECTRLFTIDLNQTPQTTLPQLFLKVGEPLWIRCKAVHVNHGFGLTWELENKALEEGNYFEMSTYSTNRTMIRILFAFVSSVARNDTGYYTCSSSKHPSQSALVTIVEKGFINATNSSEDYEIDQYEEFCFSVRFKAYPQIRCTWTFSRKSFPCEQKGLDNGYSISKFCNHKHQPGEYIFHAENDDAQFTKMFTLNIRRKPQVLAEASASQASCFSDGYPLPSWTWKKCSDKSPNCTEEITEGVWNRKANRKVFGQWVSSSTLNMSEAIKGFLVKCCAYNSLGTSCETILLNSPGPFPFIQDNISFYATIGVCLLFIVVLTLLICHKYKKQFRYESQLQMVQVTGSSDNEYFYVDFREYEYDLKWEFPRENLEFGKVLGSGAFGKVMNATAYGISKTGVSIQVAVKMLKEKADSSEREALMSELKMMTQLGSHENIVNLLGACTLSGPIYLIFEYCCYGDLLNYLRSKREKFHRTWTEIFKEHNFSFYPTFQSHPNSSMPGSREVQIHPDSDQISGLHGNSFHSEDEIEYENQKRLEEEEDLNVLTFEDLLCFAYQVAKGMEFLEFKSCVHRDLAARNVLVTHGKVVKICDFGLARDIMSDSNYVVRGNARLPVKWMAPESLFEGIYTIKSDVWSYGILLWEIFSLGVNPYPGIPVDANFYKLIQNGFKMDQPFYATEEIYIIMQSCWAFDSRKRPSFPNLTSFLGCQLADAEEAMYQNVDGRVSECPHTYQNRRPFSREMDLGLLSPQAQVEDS
Sequence of Tyrosine-protein kinase Fgr (Homo sapiens) (P09769 2-529 limits assumed): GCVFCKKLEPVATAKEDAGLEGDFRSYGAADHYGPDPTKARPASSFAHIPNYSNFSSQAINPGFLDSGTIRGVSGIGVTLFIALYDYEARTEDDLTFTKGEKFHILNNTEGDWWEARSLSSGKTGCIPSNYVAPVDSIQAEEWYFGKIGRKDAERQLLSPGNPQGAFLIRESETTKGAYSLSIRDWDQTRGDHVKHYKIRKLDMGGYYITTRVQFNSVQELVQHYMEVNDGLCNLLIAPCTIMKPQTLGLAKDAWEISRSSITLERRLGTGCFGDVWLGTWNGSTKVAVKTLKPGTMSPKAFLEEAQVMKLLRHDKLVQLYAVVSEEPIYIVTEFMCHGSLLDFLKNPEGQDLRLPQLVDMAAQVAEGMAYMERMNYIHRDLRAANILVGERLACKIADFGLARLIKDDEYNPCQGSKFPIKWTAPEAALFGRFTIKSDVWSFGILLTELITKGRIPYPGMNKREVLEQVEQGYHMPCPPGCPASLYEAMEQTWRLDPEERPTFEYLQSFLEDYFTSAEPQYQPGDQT
Sequence of Tyrosine-protein kinase Fer (Homo sapiens) (P16591 whole entry, looked up): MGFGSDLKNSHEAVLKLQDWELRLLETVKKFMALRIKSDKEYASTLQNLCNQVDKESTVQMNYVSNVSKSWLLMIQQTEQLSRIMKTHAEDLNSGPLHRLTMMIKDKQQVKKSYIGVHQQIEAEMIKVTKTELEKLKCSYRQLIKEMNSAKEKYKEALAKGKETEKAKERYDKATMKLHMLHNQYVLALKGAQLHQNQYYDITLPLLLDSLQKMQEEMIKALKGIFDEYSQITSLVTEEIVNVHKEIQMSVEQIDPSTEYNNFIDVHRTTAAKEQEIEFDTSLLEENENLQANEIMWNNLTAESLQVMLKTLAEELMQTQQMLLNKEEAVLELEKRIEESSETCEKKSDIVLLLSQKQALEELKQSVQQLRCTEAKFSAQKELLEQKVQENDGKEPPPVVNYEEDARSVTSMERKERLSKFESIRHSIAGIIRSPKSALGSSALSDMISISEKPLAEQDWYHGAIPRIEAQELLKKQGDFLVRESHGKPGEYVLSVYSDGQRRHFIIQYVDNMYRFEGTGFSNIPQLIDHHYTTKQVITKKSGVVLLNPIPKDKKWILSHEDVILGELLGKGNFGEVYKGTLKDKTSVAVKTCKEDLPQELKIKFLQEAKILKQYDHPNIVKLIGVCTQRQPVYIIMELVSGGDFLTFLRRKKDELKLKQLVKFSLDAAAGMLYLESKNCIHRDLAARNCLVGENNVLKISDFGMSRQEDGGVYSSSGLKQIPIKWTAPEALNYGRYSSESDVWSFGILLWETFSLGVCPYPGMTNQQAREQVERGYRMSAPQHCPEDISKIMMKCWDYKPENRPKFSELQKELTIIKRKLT

For `Oc1ccc(Nc2nc(-c3ccc(Cl)cc3)cs2)cc1`, the residual activity in assay [1] came to 100%; in assay [2], 106%; in [3], 95%; in [4], 96%; in assay [5] it was 93%; in assay [6], 99%. The residual activity in assay [7] amounted to 77%; in assay [8], 70%; in [9] it was 56%; in [10] it was 45%.
Regarding `Cn1nc2c3c(cccc31)C(=O)c1ccccc1-2`, the residual activity in [1] came to 76%; in assay [2], 98%; in [3], 94%; in assay [4] it was 98%; in [5], 89%; in assay [6], 75%. Moreover, the residual activity in assay [7] amounted to 52%; in assay [8], 50%; in [9] it was 20%; in assay [10], 57%.
Take `Cc1nc2cc3nc(-c4cccs4)cnc3cc2n1C`: the residual activity in assay [1] was 105%; in assay [2], 134%; in assay [3], 88%; in assay [4], 109%; in [5], 69%; in [6], 40%. The residual activity was 3% in [7], 15% in [8], 1% in assay [9] and 24% in [10].
As to `O=C(Nc1cccc(Nc2cc(Nc3cccc(C(F)(F)F)c3)ncn2)c1)C1CC1`, the residual activity in assay [1] worked out at 92%; in [2] it was 113%; in [3], 86%; in assay [4], 90%; in assay [5] it was 81%; in [6], 99%. The residual activity is 61% in assay [7], 108% in [8], 128% in [9] and 97% in assay [10].
With `COc1cc2ncnc(N3CCN(C(=O)Nc4ccc(Oc5ccccc5)cc4)CC3)c2cc1OC`, the residual activity worked out at 88% in [1]; 98% in assay [2]; 86% in assay [3]; 96% in assay [4]; 97% in assay [5]; 56% in assay [6]. Besides, the residual activity in assay [7] amounted to 21%; in assay [8], 37%; in assay [9] it was 18%; in [10], 31%.
Consider `O=C1NC(=O)/C(=C\c2ccc3nccnc3c2)S1`, for which the residual activity came out at 94% in [1]; 108% in [2]; 85% in assay [3]; 107% in assay [4]; 89% in assay [5]; 88% in [6]. For the same molecule, the residual activity worked out at 78% in [7], 94% in [8], 76% in [9] and 98% in [10].
Regarding `O=c1cc(-c2cccc3c2Sc2ccccc2S3)oc(N2CCOCC2)c1`, the residual activity stood at 83% in assay [1]; 94% in assay [2]; 96% in assay [3]; 99% in [4]; 93% in assay [5]; 95% in assay [6]. Also, the residual activity turned out to be 85% in [7], 85% in assay [8], 83% in assay [9] and 97% in assay [10].
In the case of `Oc1ccc(-c2nc(-c3ccc(F)cc3)c(-c3ccncc3)[nH]2)cc1`, the residual activity in assay [1] was 93%; in [2], 107%; in assay [3], 99%; in assay [4], 93%; in assay [5], 40%; in [6] it was 83%. Moreover, the residual activity in [7] was 26%; in [8], 87%; in assay [9] it was 85%; in [10] it was 90%.
In the case of `CO[C@H]1C[C@@H]2CC[C@@H](C)[C@@](O)(O2)C(=O)C(=O)N2CCCC[C@H]2C(=O)O[C@H]([C@H](C)C[C@@H]2CC[C@@H](O)[C@H](OC)C2)CC(=O)[C@H](C)/C=C(\C)[C@@H](O)[C@@H](OC)C(=O)[C@H](C)C[C@H](C)/C=C/C=C/C=C/1C`, the residual activity in assay [1] stood at 95%; in assay [2] it was 106%; in [3] it was 84%; in [4], 98%; in assay [5], 99%; in assay [6], 88%. Moreover, the residual activity is 96% in assay [7], 100% in [8], 96% in assay [9] and 99% in assay [10].
Turning to `Ic1cccc(CSc2nnc(-c3ccncc3)o2)c1`, the residual activity in [1] was 100%; in assay [2], 88%; in assay [3], 92%; in [4], 80%; in assay [5], 81%; in assay [6] it was 26%. In addition, the residual activity came to 19% in [7], 30% in assay [8], 19% in assay [9] and 22% in assay [10].
`Cc1nc(-c2ccccc2)c(-c2ccncc2)o1`: the residual activity in [1] turned out to be 105%; in assay [2], 108%; in assay [3] it was 120%; in assay [4] it was 95%; in assay [5], 92%; in assay [6], 89%. In addition, the residual activity is 60% in [7], 69% in assay [8], 28% in assay [9] and -1% in assay [10].
In the case of `COc1ccc(CNc2nc(N(CCO)CCO)nc3c2ncn3C(C)C)cc1`, the residual activity in assay [1] came to 86%; in assay [2], 62%; in assay [3], 23%; in [4], 77%; in assay [5], 85%; in assay [6] it was 88%. The residual activity in assay [7] stood at 55%; in assay [8] it was 85%; in assay [9], 74%; in [10], 62%.
Take `Nc1nc(Nc2ccc(S(N)(=O)=O)cc2)nn1C(=S)Nc1c(F)cccc1F`: the residual activity in assay [1] stood at 1%; in assay [2], 2%; in [3], 1%; in assay [4] it was 9%; in [5], 1%; in [6], 0%. The residual activity in assay [7] is -1%; in [8], 2%; in assay [9], 1%; in assay [10] it was 0%.
Regarding `CCN(CC)C(=O)c1ccc(Nc2nc(OCC3CCCCC3)c3nc[nH]c3n2)cc1`, the residual activity worked out at 6% in [1]; 61% in assay [2]; 9% in assay [3]; 55% in assay [4]; 7% in assay [5]; 33% in assay [6]. The residual activity was 2% in [7], 5% in assay [8], 1% in [9] and 0% in assay [10].
Regarding `CCN(CC)CCCCN1c2ccccc2Oc2ccc(Cl)cc21`, the residual activity came to 102% in assay [1]; 129% in assay [2]; 88% in assay [3]; 111% in assay [4]; 95% in [5]; 115% in assay [6]. Further, the residual activity is 112% in assay [7], 98% in assay [8], 74% in assay [9] and 96% in [10].
On to `CC[n+]1c(/C=C/N(C)c2ccccc2)n(-c2ccccc2)c2ccc(-c3nc4ccccc4s3)cc21`, for which the residual activity in assay [1] was determined as 59%; in [2] it was 121%; in [3], 105%; in assay [4], 98%; in assay [5], 88%; in [6] it was 105%. Further, the residual activity stood at 83% in assay [7], 77% in assay [8], 26% in assay [9] and 89% in [10].
In the case of `O=C1NC(=O)c2c1c1c3ccccc3[nH]c1c1[nH]c3cc(Br)ccc3c21`, the residual activity turned out to be 86% in assay [1]; 100% in assay [2]; 96% in [3]; 100% in assay [4]; 91% in [5]; 30% in [6]. For the same molecule, the residual activity in assay [7] is 17%; in [8], 41%; in assay [9], 27%; in [10] it was 4%.
